Shown are actives, neighbours in structure and some others; about 3.4% of the full set was active somewhere.
GLS inh: blocks human kidney-isoform glutaminase activity | O94925 | GLS enzymatic activity, qHTS titration | Potency, µM (series often up to 45.5 µM), inactives show top-dose activity change, negative = inhibition, actives largely listed as inhibitors | 0.21% of 410,000 active; note: % is set by controls: 0 for no effect and ±100 for the full control effect
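Glutamate formation by hKGA was monitored fluorometrically using coupled glutamate oxidase, HRP and Amplex Red. Substrate was added as 1 mM L-glutamine solution; incubation was 30 min at RT after an initial read.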
PLK1 PBD inh: inhibitors of human PLK1 polo-box domain binding. 2.8% of 360,000 active. Potency, µM, for the others: max response, negative = inhibition, actives largely listed as inhibitors. Plk1 PBD binding of FITC phosphopeptide, fluorescence polarization. P53350. AID 720504; note: series mostly up to about 57 µM; % is set by controls: 0 for no effect and ±100 for the full control effect; nearly all actives have a fitted effect of over 65% in size
Mito fusion act: inhibitors of mitochondrial division or activators of mitochondrial fusion | AID 485298 | Potency, µM (series often up to 46.1 µM), for inactives: at the highest dose growth rescue (activation), hits mostly activators | S. cerevisiae fusion-defective mutant growth rescue, CellTiterGlo 48 h | 0.23% of 320,000 active; note: % of control where 0% means no effect; nearly all actives have a fitted effect of over 45% in size
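Luminescent cell viability in 1536-well qHTS format served as the measure of rescued growth in ts fusion-mutant S. cerevisiae cultured on non-fermentable YPEG for 48 hours at 37C.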
PKM2 activator: activators of human pyruvate kinase M2; P14618; purified PKM2, Kinase-Glo ATP luminescence, activation; response scale: 0% is enzyme alone, no compound; Potency, µM (top dose mostly 57.5 µM), for the others: at the top dose activation, usual class: activators; 0.34% of 260,000 active; note: % is set by controls: 0 for no effect and ±100 for the full control effect; nearly all actives have a fitted effect of over 55% in size
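ATP formation by purified human PK-M2, quantified via coupled luciferase luminescence after 1 h at room temperature with 0.1 mM ADP and 0.5 mM PEP final.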
GCN5L2 inh: GCN5L2 (KAT2A) acetyltransferase inhibition; AID 504327; 0.21% of 390,000 active; Potency, µM (titrated, usually from 58.9 µM), for inactives: at the top dose activity change, negative = inhibition, actives largely listed as inhibitors; GCN5L2 HAT assay, ThioGlo1 CoA-SH fluorescence; Q92830; note: % is set by controls: 0 for no effect and ±100 for the full control effect
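qHTS, 1536-well. 20nM enzyme, pH 7.5 HEPES/EDTA/Tween-20 buffer; 15 min compound preinc., RT. Start: 75uM H3(1-25), 70uM AcCoA, 50uM ThioGlo1. Read Ex340/Em540 at t=0 (autofluorescence flag) and t=20 min.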
VDR inhibitor: blocks the human vitamin D receptor; P11473; Potency, µM, without a hit: max response, negative = inhibition, actives largely listed as inhibitors; VDR-SRC2-3 peptide fluorescence polarization, 2 h; 0.93% of 400,000 active; note: % is set by controls: 0 for no effect and ±100 for the full control effect
Target sequence (P11473 whole entry, looked up): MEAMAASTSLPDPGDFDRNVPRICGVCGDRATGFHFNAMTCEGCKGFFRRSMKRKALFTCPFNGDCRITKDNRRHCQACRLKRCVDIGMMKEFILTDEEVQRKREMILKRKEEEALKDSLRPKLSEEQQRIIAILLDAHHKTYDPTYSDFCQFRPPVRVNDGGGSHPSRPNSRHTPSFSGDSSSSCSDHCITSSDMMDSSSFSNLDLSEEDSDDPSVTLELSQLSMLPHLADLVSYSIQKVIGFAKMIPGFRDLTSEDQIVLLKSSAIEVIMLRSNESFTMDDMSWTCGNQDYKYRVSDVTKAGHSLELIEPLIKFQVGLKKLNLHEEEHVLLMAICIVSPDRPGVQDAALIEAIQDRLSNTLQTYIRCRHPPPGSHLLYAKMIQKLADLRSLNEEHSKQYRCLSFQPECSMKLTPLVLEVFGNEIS
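VDR–SRC2-3 interaction, FP format. Cmpds 23 nl via pintool, brief spin, 2 h ambient incubation.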
Active calls of the source: *; ? = inconclusive; · = no result shown; ! = not confirmed by another sample; [ ] = remark or other dose. Calls come from the whole dose curve; as a rule, active = well fitted curve in the direction sought with a large enough effect; inconclusive = small, poorly fitted or top-dose-only effect, or another doubt; inactive = no such curve, though single readings can be large; an effect the other way counts as inactive or inconclusive. Potency is the fitted concentration of half-maximal effect.

SMILES | GLS inh | PLK1 PBD inh | Mito fusion act | PKM2 activator | GCN5L2 inh | VDR inhibitor
CCCC(=O)NC(=S)Nc1cccc(NC(=O)c2ccc(Cl)cc2Cl)c1 | 49% | 27µM* | -3% | 1% | 1% | -6%
O=C(NC1CCCc2ccccc21)c1ccc2c(c1)sc1nc(-c3ccccc3)cn12 (stereo unspecified) | 7% | · | · | · | -5% | 13%
CCOC(=O)c1c(C)[nH]c(C(=O)COC(=O)c2cc(C)oc2C)c1C | -9% | -9% | 2% | · | 3% | 14%
Cn1c(N)c(C(=O)COC(=O)C2(c3ccc(F)cc3)CCCC2)c(=O)n(C)c1=O | 4% | -6% | -2% | 1% | -3% | -1%
c1ccc2c(c1)N1CCN=C1N2CCN1CCCCC1 | 1% | -16% | -2% | -7% | -7% | -8%
Cc1cc(C)c(NC(=O)COC(=O)c2cccc3c2C(=O)c2ccccc2C3=O)c(C)c1 | 0% | 5% | 29% | 1% | -8% | 0%
CCOC(=O)c1c(C)oc2c1c1c(c3ccccc32)OCN(CCCC(=O)O)C1 | 29% | 11µM* | -1% | -1% | ? | 89µM*
CCc1nnc(N/N=C/c2ccc(N3CCC(C)CC3)c([N+](=O)[O-])c2)n1N | 16% | -1% | 10% | 2% | -6% | 18µM*
O=C(NCc1ccncc1)C1CCCCC1 | -5% | 27µM* | -3% | 3% | 2% | -26%
COc1cccc(CNS(=O)(=O)c2c(C(=O)N3CCC(C)CC3)c(C)n(C)c2C)c1 | 3% | · | · | · | -10% | -4%
COc1ccccc1C(O)c1nccn1Cc1ccccc1 (stereo unspecified) | · | · | · | · | · | -4%
COCCOC(=O)C1=C(C)NC(C)=C(C(=O)OC(C)C)C1c1cccc([N+](=O)[O-])c1 (stereo unspecified) | 11% | 5% | 21µM*! | -1% | -10% | ?
Nc1ncnc2nc(SCCOc3ccc(Cl)cc3)[nH]c12 | 1% | -2% | 0% | 0% | -5% | -1%
Cc1cc(-c2ccc(N=Nc3c(S(=O)(=O)O)cc4cc(S(=O)(=O)O)cc(N)c4c3O)c(C)c2)ccc1N=Nc1c(S(=O)(=O)O)cc2cc(S(=O)(=O)O)cc(N)c2c1O | 16% | · | -24% | · | 11µM* | ?
Cc1c(F)cccc1NS(=O)(=O)c1ccc2c(c1)n(C)c(=O)c(=O)n2C | 1% | -1% | 1% | 0.71µM* | -3% | 4%
Cc1ccc(C=C(C#N)C(=O)c2ccccc2)cc1 | 24% | 1.9µM* | · | · | · | ·
Cc1cc(C(=O)OCC(=O)NC2CCCC2)c2ccccc2n1 | 8% | -1% | 2% | · | -1% | -1%
COC(=O)/C=C1\SC(=NC(=O)c2ccc(-c3ccccc3)cc2)NC1=O | 0% | 19µM* | · | · | -26% | -9%
CC(Sc1nc(N)c2c3c(sc2n1)CSC(C)(C)C3)C(=O)Nc1ccccc1 (stereo unspecified) | ? | 8.4µM* | -1% | 7.1µM* | -4% | 40µM*
Cc1sc2nc3c(C(=O)N4CCCC4)cc(C(=O)c4ccccc4O)cn3c(=O)c2c1C | 6% | 24µM* | 4% | 3% | -11% | -8%
CC(=O)Nc1ccn(C2OC(C(COC(C)=O)NC(=O)C(CCCCNC(=O)OCc3ccccc3)NC(=O)OC(C)(C)C)C(OC(C)=O)C2OC(C)=O)c(=O)n1 (stereo unspecified) | · | · | · | · | · | -5%
CC(C)CSCC1OC(n2cnc3c(N)nccc32)C(O)C1O (stereo unspecified) | -9% | -7% | · | · | · | ·
COc1ccc(C(=O)Nc2cc(C(=O)c3ccccc3)c(C)oc2=O)cc1 | 6% | -14% | -4% | ? | -4% | 32µM*
O=C(c1noc2c1CCCCC2)N1CCN(c2cccc(C(F)(F)F)c2)CC1 | -15% | · | · | · | -4% | -3%
COc1ccc(Cl)c2sc(N(CCN(C)C)C(=O)CCS(=O)(=O)c3ccc(C)cc3)nc12 | 1% | -2% | -1% | · | 12% | -6%
SMILES | GLS inh | PLK1 PBD inh | Mito fusion act | PKM2 activator | GCN5L2 inh | VDR inhibitor
Cc1ccsc1/C=C1/SC(N2CC(C)OC(C)C2)=NC1=O (stereo unspecified) | -9% | 30µM* | 9% | -11% | -6% | -17%
CC(=O)N1c2ccc(S(=O)(=O)NCCC(=O)N3CCCC(C)C3)cc2CC1C (stereo unspecified) | 2% | 24µM* | 11µM* | · | -7% | ?
O=C(NCc1ccc2c(c1)OCO2)c1ccc(S(=O)(=O)N2CCCCC2)cc1 | · | -5% | 1% | 0% | -1% | 5%
CC1(c2ccc3c(c2)OCCO3)NC(=O)N(CC(=O)Nc2ccccc2SCC#N)C1=O (stereo unspecified) | 2% | -2% | -1% | · | 0% | 3%
Fc1ccccc1Cn1nnc2c(NCCc3ccccn3)ncnc21 | -17% | -26% | 3% | 13µM* | -1% | -19%
COC(=O)C1=C(C)NC(C)=C(C(=O)OC(C)(C)CN(C)CCC(c2ccccc2)c2ccccc2)C1c1cccc([N+](=O)[O-])c1 (stereo unspecified) | 17% | · | 0.65µM* | · | -23% | 4%
COc1ccc(C(=O)NCCc2cn3ccccc3n2)cc1 | -1% | 30µM* | -1% | -2% | 2% | ?
S=C1Nc2ccccc2CS1 | 7% | -15% | · | · | · | ·
Cn1ncc(Cl)c1C(=O)N1CCC(Cc2ccccc2)CC1 | 10% | -19% | -4% | 22µM* | -5% | -7%
COc1ccc(C(=O)N2CCC3(CCCN(c4ccc(-c5ccccc5)cc4)C3)CC2)cc1 | · | · | · | · | -2% | ?
O=C(O)/C=C/c1ccc(OCc2cccc(F)c2)cc1 | -12% | 30µM* | -1% | -17% | -2% | ?
CCOC(=O)CNc1nnc(SCC(=O)OCC)[nH]c1=O | 25% | ? | 10% | 12% | 13% | 40µM*
CC(C)(c1cc(Br)c(O)c(Br)c1)c1cc(Br)c(O)c(Br)c1 | 34% | 27µM* | -28% | · | ? | -10%
Oc1ccccc1-c1nnc(COc2ccc(Cl)cc2Cl)o1 | 25% | 27µM* | -4% | 0% | -1% | 79µM*
CCOc1ccc(CCNC(=O)CCn2ccc3cc(S(=O)(=O)N4CCCC4)ccc32)cc1 | -3% | ? | -6% | -8%[0.46 µM] | -8% | -12%
c1ccc2c(-n3ccnc3)nc(-c3ccoc3)nc2c1 | · | · | · | · | -27% | 32µM*

Screens as filed in PubChem BioAssay.
